Rows were chosen to be rich in hits. Some 21% of all compounds tested hit in one or more screens of this group.
Pf growth 96h – P. falciparum growth inhibition at 96 hour, primary screen for plastid delayed-death inhibitors; Potency, µM (titrated, usually from 28.7 µM), for the others: top-dose activity change, negative = inhibition, hits mostly inhibitors; P. falciparum luciferase reporter growth, 96 h; 320,000 tested, 6.9% active; active means well fitted inhibition curve with a large enough effect; inconclusive means small, poorly fitted or top-dose-only effect, or another doubt; inactive means no such curve, though single readings can be large or run the other way; further: potency means the concentration at half of the fitted maximal effect; on the % scale 0 is the no-effect control and ±100 the full control effect
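Readout is luminescence from an integrated firefly luciferase in P. falciparum. Red cells, 2% hematocrit and 0.05% parasitemia final, were cultured with compound through two parasite generations (96 hours) at 37 C, 5% CO2.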
Shiga inhibitor – inhibitors of Shiga toxin in Vero cells. Vero cells, Shiga toxin protein synthesis inhibition reporter. inhibition, % at 38.7 µM. 290,000 tested, 9.2% active; in the data active means inhibition mostly above about 28%, no sharp cut-off; inactive means mostly below about 43%; further: 0% is about no effect
NS1 inh – influenza NS1 inhibition. 270,000 tested, 0.4% active. Potency, µM (titrated, usually from 46.1 µM), for the others: top-dose activity, positive = more growth; further: potency means the concentration at half of the fitted maximal effect; actives are rising curves; nearly all actives have a fitted effect of over 50% in size
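A cell-based growth assay was used: compounds that relieve NS1-induced slow growth of budding yeast raise OD600. Assay medium was yeast nitrogen base with ammonium sulphate and -URA supplement, pH 6.0, with 2% galactose.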
Cycloheximide cs – counter-screen hit for Shiga toxin inhibitors, cycloheximide | AID 2314 | cell reporter, cycloheximide protein synthesis inhibition counterscreen | max response, % | 300,000 tested, 12% active; in the data active means max response mostly above about 13%, no sharp cut-off; inactive means mostly below about 14%; further: read at 38.3 µM for the half of the compounds with a filed dose; 0% is about no effect
SARS PLP yeast – SARS-CoV PLP inhibition in yeast. S. cerevisiae expressing SARS-CoV PLpro, growth rescue. Potency, µM (series often up to 32.9 µM), for the others: top-dose activity, positive = growth rescue, most hits filed as activators. 330,000 tested, 0.19% active. AID 485353; further: potency means the concentration at half of the fitted maximal effect; 0% is about no effect; nearly all actives have a fitted effect of over 55% in size
Pf growth 48h – P. falciparum growth inhibition at 48 hours (one generation); P. falciparum luciferase growth in erythrocytes, 48 h; Potency, µM (series often up to 28.7 µM), for the others: at the top dose activity change, negative = inhibition, most hits filed as inhibitors; 310,000 tested, 5.9% active; AID 504832; active means well fitted inhibition curve with a large enough effect; inconclusive means small, poorly fitted or top-dose-only effect, or another doubt; inactive means no such curve, though single readings can be large or run the other way; further: potency means the concentration at half of the fitted maximal effect; on the % scale 0 is the no-effect control and ±100 the full control effect
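Cell-based growth assay: transgenic P. falciparum expressing firefly luciferase, cultured in red cells within RPMI 1640 containing 0.5% w/v Albumax, 24 mM bicarbonate and gentamycin. A drop in luciferase activity indicates inhibition.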
* hit, by the source's call; [ ] = another dose, or the depositor's remark. Unless noted, the call rests on the fitted dose curve.

`COc1ccc(C(=O)/C=C/Nc2ccccn2)c(OC)c1` gave Pf growth 96h 378%, Shiga inhibitor 57*, NS1 inh -46%, Cycloheximide cs 52*, SARS PLP yeast -3% and Pf growth 48h 432%.
`O=S(=O)(Nc1ccc(N2CCCCC2)cc1)c1ccc(F)cc1F` gave Pf growth 96h inconclusive, Shiga inhibitor 21, NS1 inh -4%, Cycloheximide cs 16*, SARS PLP yeast -1% and Pf growth 48h inconclusive.
Screening CC(C)CC(CC(C)C)=NNC(=O)c1ccc2c(c1)OCO2 returned Pf growth 96h -8%, Shiga inhibitor 74*, Cycloheximide cs 52*, SARS PLP yeast -1% and Pf growth 48h inconclusive.
Screening O=C(CSc1ccc(Cl)cc1)Nc1ccc(N2CCN(C(=O)c3ccco3)CC2)cc1 returned Shiga inhibitor -5, NS1 inh 18%, Cycloheximide cs -2, SARS PLP yeast 0% and Pf growth 48h 12µM*.
Screening O=C(c1ccco1)N1CCN(c2ncnc3c(-c4ccc(Cl)cc4)nsc23)CC1 returned Pf growth 96h -4%, Shiga inhibitor 101*, NS1 inh -3%, Cycloheximide cs 48*, SARS PLP yeast -1% and Pf growth 48h 182%.
N#Cc1cc2c(nc1SCc1ccc(Cl)nc1)CCCCC2 was read as Pf growth 96h inconclusive, Shiga inhibitor -2, NS1 inh -83%, Cycloheximide cs 5, SARS PLP yeast -1% and Pf growth 48h inconclusive.
`CC(=O)c1ccc(N2C(=O)CC(N3CCN(S(=O)(=O)c4ccc(C)c(C)c4)CC3)C2=O)cc1` (configuration not stated) gave SARS PLP yeast 3%.
`Cc1cc(C)c2[nH]c(=O)c(CN(CC3CCCO3)C(=S)Nc3ccccc3)cc2c1` (configuration not stated) gave Pf growth 96h -5%, Shiga inhibitor -7, NS1 inh 7%, Cycloheximide cs -1, SARS PLP yeast 23% and Pf growth 48h -9%.
For Cc1ccc(-c2csc(N/N=C/c3ccco3)n2)c(C)c1 the results were Pf growth 96h 37%, Shiga inhibitor 62*, NS1 inh 10%, Cycloheximide cs 46*, SARS PLP yeast 20% and Pf growth 48h 13µM*.
For CCc1c(C(=O)Nc2ccc(C)c(C)c2)[nH]c(C)c1C(C)=O the results were Pf growth 96h 3%, Shiga inhibitor 84*, NS1 inh -5%, Cycloheximide cs 40*, SARS PLP yeast -7% and Pf growth 48h -10%.
CCOC(=O)c1sc(=NC(=O)c2ccc(C)c(C)c2)n(C)c1C was read as Pf growth 96h 20%, Shiga inhibitor 67*, Cycloheximide cs 63*, SARS PLP yeast 0% and Pf growth 48h 83%.
Screening COc1ccc(Cc2nc(-c3ccccn3)no2)cc1 returned Pf growth 96h 195%, Shiga inhibitor 29, NS1 inh -8%, Cycloheximide cs 41*, SARS PLP yeast inconclusive and Pf growth 48h 93%.
For O=C(CSCCSCC(=O)c1ccco1)c1ccco1 the results were Pf growth 96h inconclusive, Shiga inhibitor 49, NS1 inh 9%, Cycloheximide cs 13*, SARS PLP yeast -2% and Pf growth 48h 24%.
COc1ccc(OC)c(NC(=O)C2CC(/C=C/c3ccccc3)=NO2)c1 (configuration not stated) was read as Pf growth 96h inconclusive, Shiga inhibitor -6, NS1 inh -6%, Cycloheximide cs -7, SARS PLP yeast -1% and Pf growth 48h -2%.
Screening O=C(N/N=C/c1cccc([N+](=O)[O-])c1)c1ccc2c(c1)OCCO2 returned Pf growth 96h inactive, Shiga inhibitor 62*, NS1 inh -2%, Cycloheximide cs 43*, SARS PLP yeast 0% and Pf growth 48h 153%.
For CCOc1ccc(NC(=O)Cn2c(=O)n(CCCC(=O)NC3CCN(Cc4ccccc4)CC3)c(=O)c3ccccc32)cc1 the results were Pf growth 96h -22%, Shiga inhibitor -4, NS1 inh -7%, Cycloheximide cs -3, SARS PLP yeast 0% and Pf growth 48h 5.2µM*.
Screening COc1cc(-c2nc(-c3ccccn3)no2)cc(OC)c1OC returned Pf growth 96h 60%, Shiga inhibitor 81*, NS1 inh -14%, Cycloheximide cs 17*, SARS PLP yeast 9% and Pf growth 48h 59%.
For O=C(O)c1ccc(N=NNc2cccc([N+](=O)[O-])c2)cc1 the results were Pf growth 96h inconclusive, Shiga inhibitor 108*, NS1 inh 3%, Cycloheximide cs 42*, SARS PLP yeast 16% and Pf growth 48h inactive.
Screening C/C(=N/NC(=O)c1cccs1)c1ccc(NC(=O)COc2ccc(Cl)cc2)cc1 returned Pf growth 96h 2%[5.75 µM], Shiga inhibitor 79*, NS1 inh 3%, Cycloheximide cs 36*, SARS PLP yeast 17% and Pf growth 48h 0%.
For CN(CC(=O)Nc1ccccc1Cl)C(=O)CSc1nncn1C the results were Pf growth 96h 11%, SARS PLP yeast -2% and Pf growth 48h 0%.
`CCN(CC)c1ccc(C(=O)OCC(=O)NC(C)(C)C)cc1` gave Pf growth 96h -3%, Shiga inhibitor -4, NS1 inh -2%, Cycloheximide cs 8, SARS PLP yeast 1% and Pf growth 48h 37%.
For COc1ccc(-c2noc(N3CCC(C(=O)NCCCN4CCCCC4)CC3)n2)cc1 the results were Pf growth 96h 2%, Shiga inhibitor 20*, NS1 inh 0%, Cycloheximide cs 3, SARS PLP yeast -3% and Pf growth 48h inconclusive.
CCSc1ccc([C@@H]2[C@@H]3C(=O)N(CC)C(=O)[C@@H]3[C@]3(C(=O)OC)CCCCN23)cc1 was read as Pf growth 96h -100%, SARS PLP yeast 0% and Pf growth 48h -91%.
Screening COC(=O)c1[nH]c2ccccc2c1NC(=O)CN1CCN(C/C=C/c2ccccc2)CC1 returned Pf growth 96h 86%, Shiga inhibitor -13, NS1 inh -1%, Cycloheximide cs -3 and SARS PLP yeast 3%.
For CC(C)Cc1nc2oc3c(NCc4cccnc4)ncnc3c2c2c1CCC2 the results were Pf growth 96h inconclusive, Shiga inhibitor -19, NS1 inh 3%, Cycloheximide cs -2, SARS PLP yeast -5% and Pf growth 48h inconclusive.
Screening O=c1c(Cc2c(F)cccc2Cl)c(O)ccn1C1CC1 returned Pf growth 96h 10%, Shiga inhibitor 12, NS1 inh 3%, Cycloheximide cs 1, SARS PLP yeast -3% and Pf growth 48h -32%[5.75 µM].
For C[n+]1cc2c3c(ccc2c2ccc4cc5c(cc4c21)OCO5)OCO3 the results were Pf growth 96h 104%, Shiga inhibitor -37, NS1 inh 22%, Cycloheximide cs -15 and Pf growth 48h 66%.
`CCN(c1cccc(C)c1)S(=O)(=O)c1c(C)[nH]c(C)c1C(=O)N1CCCCC1` gave Pf growth 96h -18%, Shiga inhibitor 11, NS1 inh -10%, Cycloheximide cs 13, SARS PLP yeast -6% and Pf growth 48h inconclusive.
For COc1ccc(O)c(/C=N/NC(=O)c2ccc(CSc3nc(C)cc(C)n3)cc2)c1 the results were Pf growth 96h inconclusive, Shiga inhibitor 71*, NS1 inh 19%, Cycloheximide cs 61*, SARS PLP yeast inconclusive and Pf growth 48h inconclusive.

High-throughput results deposited in PubChem BioAssay by National Center for Advancing Translational Sciences (NCATS).
